In ChEMBL document CHEMBL4513146, “CO-ADD screening of Karazin Kharkiv National University (Ukraine) compounds”:
Measured potencies and affinities stand elsewhere.

System: Staphylococcus aureus
Conditions: Concentration 32 ug.mL-1;; ASSAY_TEST Inhibition of Bacterial Growth; detection method Absorption (OD600); MEDIA CAMHB; plate type 384well; NBS; CORNING #3640; time 18 hr

Row | SMILES | Inhibition [%]
1 | CSc1cccc(NC(=O)Cn2nc3c(Sc4ccccc4)nccn3c2=O)c1 | -5
2 | Cc1ccc(NC(=O)Cn2nc3ccc(-c4ccc(C)c(C)c4)nn3c2=O)cc1 | 12.01
3 | COc1ccccc1CNC(=O)Cn1nc2c(N3CCCCCC3)nccn2c1=O | 17.1
4 | COc1cc(NC(=O)C(C)Sc2nnc3c(=O)n(-c4ccc(C)c(C)c4)ccn23)cc(OC)c1 (centres undefined) | -0.67
5 | CCCCOc1ccc(-c2cc3c4nnc(SCC(=O)Nc5c(C)cccc5CC)n4ccn3n2)cc1 | -40.6
6 | COc1cc(NC(=O)Cn2nc3ccc(-c4ccc(C)c(C)c4)nn3c2=O)cc(OC)c1 | 8.96
7 | O=C(Cn1nc2c(Oc3ccccc3)nccn2c1=O)Nc1ccc(Br)cc1F | -5.68
8 | O=c1n(Cc2ccccc2F)nc2ccc(S(=O)(=O)N3CCCCCC3)cn12 | 2.98
9 | C=Cc1ccc(CSc2nnc3c(=O)n(-c4ccc(F)cc4)ccn23)cc1 | 18.57
10 | Cc1cc(C)cc(NC(=O)Cn2nc3n(C)c(=O)c4c(c(-c5ccccc5)cn4C)n3c2=O)c1 | 7.23
11 | Cc1cc2nn(CC(=O)Nc3ccc(F)cc3C)c(=O)n2c(Nc2ccc(F)cc2)n1 | 9.22
12 | COc1ccc(NC(=O)Cn2nc3ccc(-c4ccc(Cl)cc4)nn3c2=O)cc1 | 8.85
13 | Cc1nnc2c(S(=O)(=O)N(Cc3cc(F)cc(F)c3)c3cccc(F)c3)cccn12 | 8.19
14 | COc1ccc(N(Cc2ccc(OC)c(F)c2)S(=O)(=O)c2ccc3nncn3c2)cc1 | 2.98
